# In PubChem BioAssay AID488777 (Sanford-Burnham Center for Chemical Genomics, 2010):
# Calls of active or inactive are those of the source. How the calls were made is not given here.
# Experiment: assay artefact check, AlphaScreen readout interference – biochemical, artefact control for SUMOylation inhibitor project, SAR follow-up (AID 488777)
# Settings: purified counter-screen enzymes, TR-FRET, 60 min
row,SMILES,IC50
1,CCCCn1c(N)c(C#N)c2nc3ccccc3nc21,> 100 µM (inactive)
2,CCCC1=NN(c2ccccc2)C(=O)/C1=C/c1ccc(OCc2ccc(C(=O)OC)cc2)cc1,> 100 µM (inactive)
3,CCCCn1c(NC(=O)c2ccc(OC)cc2)c(S(=O)(=O)c2ccc(C)cc2)c2nc3ccccc3nc21,> 100 µM (inactive)
4,CCCCn1c(NC(=O)c2ccc(F)cc2)c(C#N)c2nc3ccccc3nc21,65.3 µM (active)
5,COC(=O)C1=C(C(=O)O)C2C=CC1([C@@H](Cc1ccccc1)Nc1ccccc1)O2 (stereo partly drawn),> 100 µM (inactive)
6,CCCCn1c(NC(=O)c2ccccc2)c(S(=O)(=O)c2ccc(C)cc2)c2nc3ccccc3nc21,> 100 µM (inactive)
7,CCC[C@H](Nc1ccccc1)C12C=CC(O1)C(C(=O)OC)=C2C(=O)OC (stereo partly drawn),> 100 µM (inactive)
8,COC(=O)C1=C(C(=O)OC)C2([C@@H](Cc3ccc(OC)cc3)Nc3ccccc3)C=CC1O2 (stereo partly drawn),> 100 µM (inactive)
9,CCCC1=NN(c2ccc(C(=O)O)cc2)C(=O)/C1=C/c1ccc(OCc2ccccc2)c(OC)c1,> 100 µM (inactive)
10,CCCCn1c(NC(=O)c2ccco2)c(C#N)c2nc3ccccc3nc21,> 100 µM (inactive)
11,COC(=O)C1=C(C(=O)OC)C2([C@H](Cc3ccc(C)cc3)Nc3ccccc3)C=CC1O2 (stereo partly drawn),> 100 µM (inactive)
12,CCCCn1c(NC(=O)c2ccccc2Cl)c(C#N)c2nc3ccccc3nc21,> 100 µM (inactive)
13,CCCCn1c(NC(=O)c2cccc(Cl)c2)c(C#N)c2nc3ccccc3nc21,> 100 µM (inactive)
